The values below come from the supplement of paper PMC10849652.

The full data set covers some 8,800 targets. This sample favours those with a hit. About 0.5% of all pairs of compound and target were hits.

UniProt Q96JX3, sequence (Q96JX3 whole entry, looked up): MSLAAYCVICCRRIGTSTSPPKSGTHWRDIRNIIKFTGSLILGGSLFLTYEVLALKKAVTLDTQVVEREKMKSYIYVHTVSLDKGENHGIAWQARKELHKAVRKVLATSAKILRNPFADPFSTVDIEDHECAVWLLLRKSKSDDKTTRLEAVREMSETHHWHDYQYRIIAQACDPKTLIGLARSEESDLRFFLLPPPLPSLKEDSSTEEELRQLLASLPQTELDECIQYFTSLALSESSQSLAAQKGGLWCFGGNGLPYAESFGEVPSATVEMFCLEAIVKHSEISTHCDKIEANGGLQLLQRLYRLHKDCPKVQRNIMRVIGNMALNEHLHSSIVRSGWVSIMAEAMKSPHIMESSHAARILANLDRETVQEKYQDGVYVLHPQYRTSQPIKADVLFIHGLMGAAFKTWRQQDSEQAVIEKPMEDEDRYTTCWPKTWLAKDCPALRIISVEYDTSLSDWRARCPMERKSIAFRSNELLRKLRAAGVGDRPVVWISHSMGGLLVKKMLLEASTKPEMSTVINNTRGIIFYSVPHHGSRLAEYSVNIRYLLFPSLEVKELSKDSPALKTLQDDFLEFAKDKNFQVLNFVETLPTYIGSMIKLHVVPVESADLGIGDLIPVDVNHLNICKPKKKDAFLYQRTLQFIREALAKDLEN
UniProt Q9BXT8, sequence (Q9BXT8 whole entry, looked up): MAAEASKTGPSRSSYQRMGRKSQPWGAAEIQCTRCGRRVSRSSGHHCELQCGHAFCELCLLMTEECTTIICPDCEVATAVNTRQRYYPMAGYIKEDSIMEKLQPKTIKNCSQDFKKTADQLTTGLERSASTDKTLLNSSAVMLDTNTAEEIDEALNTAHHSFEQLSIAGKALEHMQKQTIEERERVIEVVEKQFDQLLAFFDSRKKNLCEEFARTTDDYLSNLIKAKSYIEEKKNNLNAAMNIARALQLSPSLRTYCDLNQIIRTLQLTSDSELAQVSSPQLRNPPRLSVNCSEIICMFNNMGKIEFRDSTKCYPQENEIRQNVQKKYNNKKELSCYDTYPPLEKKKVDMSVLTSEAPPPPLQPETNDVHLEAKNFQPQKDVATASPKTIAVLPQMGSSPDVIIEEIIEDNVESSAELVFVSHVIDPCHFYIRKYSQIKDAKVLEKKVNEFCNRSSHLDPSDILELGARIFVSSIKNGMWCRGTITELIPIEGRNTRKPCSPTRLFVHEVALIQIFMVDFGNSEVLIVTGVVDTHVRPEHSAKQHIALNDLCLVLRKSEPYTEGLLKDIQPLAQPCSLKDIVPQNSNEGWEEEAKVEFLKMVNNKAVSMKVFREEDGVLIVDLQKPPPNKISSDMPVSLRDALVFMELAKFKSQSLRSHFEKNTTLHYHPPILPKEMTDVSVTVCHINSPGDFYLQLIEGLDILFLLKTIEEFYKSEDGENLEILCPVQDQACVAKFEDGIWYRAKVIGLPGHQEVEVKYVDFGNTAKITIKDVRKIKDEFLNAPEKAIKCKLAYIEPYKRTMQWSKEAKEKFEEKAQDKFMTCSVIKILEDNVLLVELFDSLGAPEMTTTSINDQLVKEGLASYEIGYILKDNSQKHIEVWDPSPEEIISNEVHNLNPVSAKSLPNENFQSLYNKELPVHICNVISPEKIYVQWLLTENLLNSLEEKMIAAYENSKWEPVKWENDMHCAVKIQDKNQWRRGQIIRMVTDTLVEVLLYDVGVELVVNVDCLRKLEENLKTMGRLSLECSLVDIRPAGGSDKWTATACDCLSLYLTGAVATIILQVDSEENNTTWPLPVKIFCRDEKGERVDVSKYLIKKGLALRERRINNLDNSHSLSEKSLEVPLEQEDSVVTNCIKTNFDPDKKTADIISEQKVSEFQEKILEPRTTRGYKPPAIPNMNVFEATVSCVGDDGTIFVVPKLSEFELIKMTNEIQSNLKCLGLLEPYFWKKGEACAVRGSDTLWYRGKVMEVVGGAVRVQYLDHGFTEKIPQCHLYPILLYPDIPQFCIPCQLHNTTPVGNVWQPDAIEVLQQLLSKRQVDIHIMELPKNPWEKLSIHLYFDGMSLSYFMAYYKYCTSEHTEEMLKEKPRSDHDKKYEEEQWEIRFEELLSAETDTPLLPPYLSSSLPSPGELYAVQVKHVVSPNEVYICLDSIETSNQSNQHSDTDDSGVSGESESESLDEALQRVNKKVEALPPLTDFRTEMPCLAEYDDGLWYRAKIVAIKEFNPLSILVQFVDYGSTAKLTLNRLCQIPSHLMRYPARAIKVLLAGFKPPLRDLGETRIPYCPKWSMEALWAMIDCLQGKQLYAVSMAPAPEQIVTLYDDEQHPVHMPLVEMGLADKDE
UniProt Q9UQR0, sequence (Q9UQR0 whole entry, looked up): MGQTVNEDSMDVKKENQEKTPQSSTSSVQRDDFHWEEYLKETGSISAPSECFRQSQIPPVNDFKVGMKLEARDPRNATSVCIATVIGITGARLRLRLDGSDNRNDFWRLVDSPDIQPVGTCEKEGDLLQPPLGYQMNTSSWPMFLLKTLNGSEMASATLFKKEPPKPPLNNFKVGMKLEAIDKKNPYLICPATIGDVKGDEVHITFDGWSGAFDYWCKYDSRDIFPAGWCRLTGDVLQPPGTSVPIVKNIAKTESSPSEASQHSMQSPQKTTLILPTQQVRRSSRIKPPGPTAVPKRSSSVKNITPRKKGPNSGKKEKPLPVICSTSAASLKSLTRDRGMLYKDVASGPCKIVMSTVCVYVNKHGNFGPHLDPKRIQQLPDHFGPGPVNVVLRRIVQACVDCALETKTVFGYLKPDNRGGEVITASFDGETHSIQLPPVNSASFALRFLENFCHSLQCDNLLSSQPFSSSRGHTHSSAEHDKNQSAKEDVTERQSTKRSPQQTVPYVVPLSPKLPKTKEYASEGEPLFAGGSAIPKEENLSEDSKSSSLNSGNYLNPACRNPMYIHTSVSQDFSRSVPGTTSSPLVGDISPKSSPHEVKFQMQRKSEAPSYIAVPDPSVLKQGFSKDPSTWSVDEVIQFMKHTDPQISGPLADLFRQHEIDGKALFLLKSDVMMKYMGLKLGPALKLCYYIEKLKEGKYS
UniProt Q9UL25, sequence (Q9UL25 whole entry, looked up): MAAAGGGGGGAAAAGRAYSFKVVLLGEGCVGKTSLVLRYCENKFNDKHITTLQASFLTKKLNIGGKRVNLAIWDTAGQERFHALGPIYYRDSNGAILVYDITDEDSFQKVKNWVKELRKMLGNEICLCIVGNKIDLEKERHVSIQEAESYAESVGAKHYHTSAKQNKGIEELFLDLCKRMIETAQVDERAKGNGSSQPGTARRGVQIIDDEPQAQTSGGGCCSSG
UniProt Q8WXA3, sequence (Q8WXA3 whole entry, looked up): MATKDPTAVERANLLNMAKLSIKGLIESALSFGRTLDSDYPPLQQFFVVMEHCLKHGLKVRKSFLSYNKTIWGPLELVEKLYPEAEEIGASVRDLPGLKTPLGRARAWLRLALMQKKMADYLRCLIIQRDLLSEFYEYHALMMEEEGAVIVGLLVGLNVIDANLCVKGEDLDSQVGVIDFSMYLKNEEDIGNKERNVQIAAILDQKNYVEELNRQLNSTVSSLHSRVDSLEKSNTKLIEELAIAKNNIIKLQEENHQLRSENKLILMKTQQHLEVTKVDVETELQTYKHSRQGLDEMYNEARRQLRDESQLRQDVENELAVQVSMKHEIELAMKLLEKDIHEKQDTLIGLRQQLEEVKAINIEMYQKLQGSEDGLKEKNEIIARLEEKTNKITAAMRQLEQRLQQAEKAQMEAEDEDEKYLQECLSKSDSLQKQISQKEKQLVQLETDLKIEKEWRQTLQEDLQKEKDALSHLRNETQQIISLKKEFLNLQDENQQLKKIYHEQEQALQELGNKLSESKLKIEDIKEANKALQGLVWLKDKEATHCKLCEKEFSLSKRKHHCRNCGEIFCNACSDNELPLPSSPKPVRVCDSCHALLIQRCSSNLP
UniProt Q92698, sequence (Q92698 whole entry, looked up): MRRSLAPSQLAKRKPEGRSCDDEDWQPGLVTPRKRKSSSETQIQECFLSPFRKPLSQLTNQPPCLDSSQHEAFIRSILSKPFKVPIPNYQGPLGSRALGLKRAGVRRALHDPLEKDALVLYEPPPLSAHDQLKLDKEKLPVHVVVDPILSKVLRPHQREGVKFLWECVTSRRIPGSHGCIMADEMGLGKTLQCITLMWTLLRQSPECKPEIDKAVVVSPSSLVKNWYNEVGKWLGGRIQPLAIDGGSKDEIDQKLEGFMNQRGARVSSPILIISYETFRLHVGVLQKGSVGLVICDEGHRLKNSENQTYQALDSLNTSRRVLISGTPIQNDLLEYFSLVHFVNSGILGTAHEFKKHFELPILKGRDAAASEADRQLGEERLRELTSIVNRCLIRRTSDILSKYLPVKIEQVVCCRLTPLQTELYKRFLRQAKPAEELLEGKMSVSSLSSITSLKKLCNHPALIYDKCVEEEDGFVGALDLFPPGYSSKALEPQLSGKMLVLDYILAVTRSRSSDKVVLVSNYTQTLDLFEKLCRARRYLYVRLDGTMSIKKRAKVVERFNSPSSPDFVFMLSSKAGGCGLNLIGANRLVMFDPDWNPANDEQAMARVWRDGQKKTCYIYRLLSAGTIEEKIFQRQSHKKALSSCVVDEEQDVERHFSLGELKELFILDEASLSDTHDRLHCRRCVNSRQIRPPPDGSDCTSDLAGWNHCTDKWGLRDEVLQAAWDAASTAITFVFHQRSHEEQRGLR
UniProt Q8TEB9, sequence (Q8TEB9 whole entry, looked up): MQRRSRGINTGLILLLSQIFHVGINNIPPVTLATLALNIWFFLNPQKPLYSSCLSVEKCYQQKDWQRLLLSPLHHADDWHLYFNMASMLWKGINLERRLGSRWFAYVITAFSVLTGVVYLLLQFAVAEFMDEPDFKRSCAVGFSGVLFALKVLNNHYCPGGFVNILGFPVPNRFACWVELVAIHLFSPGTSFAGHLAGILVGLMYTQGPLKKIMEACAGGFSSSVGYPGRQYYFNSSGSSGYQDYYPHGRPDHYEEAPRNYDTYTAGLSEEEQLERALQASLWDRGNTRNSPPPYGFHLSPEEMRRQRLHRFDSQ
UniProt Q96E14, sequence (Q96E14 whole entry, looked up): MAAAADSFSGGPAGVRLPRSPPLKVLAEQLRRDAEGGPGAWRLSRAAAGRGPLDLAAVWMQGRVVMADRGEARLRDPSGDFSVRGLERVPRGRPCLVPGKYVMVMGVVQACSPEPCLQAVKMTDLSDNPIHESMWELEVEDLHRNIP

Compound in one assay: C1=CC=C(C=C1)[C@H](COC2=CC3=C(C=C2)NC(=O)N3)NC(=O)C4=CC=CN(C4=O)CC5=CC(=C(C=C5)F)F
Briefly: log2 fold change, soluble protein after heating vs DMSO (PISA); higher = thermal stabilisation; K562 lysate, 10 uM; active = over 0.2 and 3.5 SD of the protein, either way, in both replicates (recomputed). Put shortly:
(§1)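 The values are log-two fold changes in thermal stability compared with solvent controls and come from duplicates. They were obtained by TMTpro 16plex LC-MS/MS, with channel sums equalised, on the supernatant after 21,000xg for 90 min. That supernatant came from crude K562 extract at 1 mg/mL protein treated with 10 μM compound for 30 min, heated for 3 min across 48°C-58°C, pooled and brought to 0.5% NP-40 at 4°C.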
Take RALA (UniProt P11233): the log2 fold change was -0.013 (inactive).

With RPS6KA3 (UniProt P51812), the log2 fold change was -0.049 (inactive).

Turning to RUFY2 isoform 1 (UniProt Q8WXA3), the log2 fold change is -0.28 (inactive).

In the case of RNF17 (UniProt Q9BXT8), the log2 fold change was -0.241 (inactive).

In the case of RETREG2 (UniProt Q8NC44), the log2 fold change is -0.095 (inactive).

Regarding RAD54L (UniProt Q92698), the log2 fold change was -0.013 (inactive).

For the target RALGAPB isoform 3 (UniProt Q86X10), the log2 fold change is 0.107 (inactive).

Consider RAB21 (UniProt Q9UL25), for which the log2 fold change is -0.086 (inactive).

On to RYR1 (UniProt P21817), for which the log2 fold change was -0.011 (inactive).

As for SERAC1 (UniProt Q96JX3), the log2 fold change was -0.122 (inactive).

Consider RAD54L2 (UniProt Q9Y4B4), for which the log2 fold change is 0.139 (inactive).

As to SEC62 (UniProt Q99442), the log2 fold change is 0.059 (inactive).

On to RNF24 isoform 2 (UniProt Q9Y225), for which the log2 fold change is -0.219 (inactive).

Regarding RARS (UniProt P54136), the log2 fold change is -0.014 (inactive).

On to RNF170 (UniProt Q96K19), for which the log2 fold change was -0.097 (inactive).

For the target SCCPDH (UniProt Q8NBX0), the log2 fold change is 0.165 (inactive).

Regarding RHBDD1 (UniProt Q8TEB9), the log2 fold change is -0.032 (inactive).

As to SCML2 (UniProt Q9UQR0), the log2 fold change is -0.036 (inactive).

Compound in the next assay: CC1=C(SC2=C1C(=N[C@H](C3=NN=C(N32)C)CC(=O)N)C4=CC=C(C=C4)Cl)C
The description is as above. Put shortly: as §1
With RALA (UniProt P11233), the log2 fold change is 0.071 (inactive).

As to RPS6KA3 (UniProt P51812), the log2 fold change was -0.031 (inactive).

In the case of RUFY2 isoform 1 (UniProt Q8WXA3), the log2 fold change was -0.106 (inactive).

Turning to RNF17 (UniProt Q9BXT8), the log2 fold change was 1 (active).

As for RETREG2 (UniProt Q8NC44), the log2 fold change was 0.016 (inactive).

For the target RAD54L (UniProt Q92698), the log2 fold change was -0.031 (inactive).

Take RALGAPB isoform 3 (UniProt Q86X10): the log2 fold change is 0.05 (inactive).

Take RAB21 (UniProt Q9UL25): the log2 fold change is 0.036 (inactive).

RYR1 (UniProt P21817): the log2 fold change was -0.028 (inactive).

For the target SERAC1 (UniProt Q96JX3), the log2 fold change was 0.145 (inactive).

Take RAD54L2 (UniProt Q9Y4B4): the log2 fold change was 0.144 (inactive).

For the target SEC62 (UniProt Q99442), the log2 fold change was -0.017 (inactive).

For RNF24 isoform 2 (UniProt Q9Y225), the log2 fold change was 0.037 (inactive).

As to RARS (UniProt P54136), the log2 fold change was 0.038 (inactive).

As for RNF170 (UniProt Q96K19), the log2 fold change is -0.115 (inactive).

With SCCPDH (UniProt Q8NBX0), the log2 fold change was -0.144 (inactive).

RHBDD1 (UniProt Q8TEB9): the log2 fold change is 0.058 (inactive).

For SCML2 (UniProt Q9UQR0), the log2 fold change is 0.062 (inactive).

Compound in the next assay: CC1=C2C(=CC=C1)N=C(N(C2=O)C3=CC=CC=C3C)CN4C=NC5=C(N=CN=C54)N
Described as above. The procedure, abridged:
as §1
RALA (UniProt P11233): the log2 fold change is -0.008 (inactive).

RPS6KA3 (UniProt P51812): the log2 fold change was -0.008 (inactive).

S100A6 (UniProt P06703): the log2 fold change was -0.084 (inactive).

SEMA4G isoform 2 (UniProt Q9NTN9): the log2 fold change was 0.105 (inactive).

In the case of RPS6KA5 (UniProt O75582), the log2 fold change was -0.084 (inactive).

Regarding RUFY2 isoform 1 (UniProt Q8WXA3), the log2 fold change was -0.087 (inactive).

For the target QSER1, A0A3B3IRW6, the log2 fold change was 0.047 (inactive).

With RETREG2 (UniProt Q8NC44), the log2 fold change is 0.084 (inactive).

Take RHOU (UniProt Q7L0Q8): the log2 fold change is 0.065 (inactive).

As to RAB21 (UniProt Q9UL25), the log2 fold change is 0.019 (inactive).

Consider RNF2 (UniProt Q99496), for which the log2 fold change is 0.03 (inactive).

RDH11 (UniProt Q8TC12): the log2 fold change is 0.064 (inactive).

RAD54L2 (UniProt Q9Y4B4): the log2 fold change is 0.029 (inactive).

For SEC62 (UniProt Q99442), the log2 fold change is 0.015 (inactive).

As for RMI2 (UniProt Q96E14), the log2 fold change is -0.18 (inactive).

Turning to RARS (UniProt P54136), the log2 fold change is 0.024 (inactive).

Take SATB2 (UniProt Q9UPW6): the log2 fold change is -0.019 (inactive).

Take RNF170 (UniProt Q96K19): the log2 fold change was 0.149 (inactive).

Regarding SCCPDH (UniProt Q8NBX0), the log2 fold change was 0.038 (inactive).

Take RHBDD1 (UniProt Q8TEB9): the log2 fold change was -0.117 (inactive).

With SCML2 (UniProt Q9UQR0), the log2 fold change was -0.055 (inactive).

Compound in the next assay: Cc1sc2c(c1C)C(c1ccc(Cl)cc1)=N[C@@H](CC(=O)OC(C)(C)C)c1nnc(C)n1-2
Described as above. Put shortly: as §1
With RALA (UniProt P11233), the log2 fold change is -0.004 (inactive).

With RPS6KA3 (UniProt P51812), the log2 fold change is 0.009 (inactive).

As for SEC16A isoform 3 (UniProt O15027), the log2 fold change was -0.006 (inactive).

As to S100A6 (UniProt P06703), the log2 fold change is -0.1 (inactive).

SEMA4G isoform 2 (UniProt Q9NTN9): the log2 fold change was 0.021 (inactive).

Take RPS6KA5 (UniProt O75582): the log2 fold change is -0.024 (inactive).

Regarding RNPC3 (UniProt Q96LT9), the log2 fold change was -0.029 (inactive).

With RXRA (UniProt P19793), the log2 fold change was 0.167 (inactive).

RNF17 (UniProt Q9BXT8): the log2 fold change is 0.129 (inactive).

QSER1, A0A3B3IRW6: the log2 fold change is -0.027 (inactive).

With SCNM1 (UniProt Q9BWG6), the log2 fold change is -0.332 (inactive).

Turning to RAD54L (UniProt Q92698), the log2 fold change was -0.299 (inactive).

RALGAPB isoform 3 (UniProt Q86X10): the log2 fold change was 0.189 (inactive).

In the case of RHOU (UniProt Q7L0Q8), the log2 fold change is -0.1 (inactive).

In the case of RAB21 (UniProt Q9UL25), the log2 fold change is 0.055 (inactive).

Consider RYR1 (UniProt P21817), for which the log2 fold change is -0.093 (inactive).

RNF2 (UniProt Q99496): the log2 fold change was -0.091 (inactive).

As for SERAC1 (UniProt Q96JX3), the log2 fold change was 0.11 (inactive).

Consider RDH11 (UniProt Q8TC12), for which the log2 fold change is 0.069 (inactive).

RAD54L2 (UniProt Q9Y4B4): the log2 fold change is -0.131 (inactive).

For the target SEC62 (UniProt Q99442), the log2 fold change was 0.043 (inactive).

Regarding RMI2 (UniProt Q96E14), the log2 fold change is 0.079 (inactive).

Consider RARS (UniProt P54136), for which the log2 fold change was 0.028 (inactive).

As for SATB2 (UniProt Q9UPW6), the log2 fold change was 0.021 (inactive).

In the case of RNF170 (UniProt Q96K19), the log2 fold change was 0.285 (inactive).

With SCCPDH (UniProt Q8NBX0), the log2 fold change is -0.004 (inactive).

In the case of SCML2 (UniProt Q9UQR0), the log2 fold change was -0.032 (inactive).
